Experimental data published in ChEMBL document CHEMBL3988442, “University of Dundee, Small-Polar-MMV Screening Library” (2021).
Out of some 48,000 compounds screened, about 13,000 (27%) showed an effect of 50% or more. The list shows a part of the results.

test system: Wolbachia pipientis; assay: Anti-Wolbachia Cell-Based Screen; assay type: functional; set-up: scale not given: in the data most compounds retested in dose-response had high values; conditions: 5 µM

Structure (SMILES)	Percent Effect [%]
c1c(CN2CCOCC2)nc2n1CCN(C1CCOCC1)C2	79.69
CC(NCc1ccnc(OC2CCC2)c1)c1cnn(C)c1 (stereo not drawn)	127.4
c1ncn(Cc2ccc(CNCc3ccc4c(c3)OCCO4)cc2)n1	118.2
CCn1nc(CC(C)C)cc1C(=O)N1CC[C@@H](O)C1	-2.224
COc1c(CNCCC(=O)Nc2cccc(C)n2)c(C(C)C)nn1C	-41.29
CS(=O)(=O)NCc1cncc2c1CCN(C(=O)N1CCCC1)C2.Cl	112.8
O=C(Cn1cccc2cc(-c3ccc(F)cc3)nc1-2)N1CCC(O)CC1	121.3
CNc1cc(C)nc(-c2cc(NC)nc3[nH]ccc23)n1	82.65
O=C(N[C@@H]1CN(Cc2cccs2)[C@@H]2CCCO[C@@H]21)C1CC1	-17.92
CC(C)Oc1ncnc2c1CCN(Cc1ccc(F)cc1)CC2.O=C(O)C(F)(F)F	2.897
CCn1cnnc1CNC(=O)C1COc2ccc(Cl)cc2C1 (stereo not drawn)	-2.501
CN(CC1CCCN1C)c1nccc(C2CCCC2)n1 (stereo not drawn)	25.37
COc1ccc(NC(=O)CSc2nncn2-n2cccc2)c(OC)c1	89.78
COc1cc(N2CCC3(CC2)CNC(=O)CO3)ncn1	115.6
CCN(CC)c1ccc(CNC(=O)c2cccc(C)n2)cn1	13.97
CC(C)CN1CCN(S(=O)(=O)c2cn(C)cn2)[C@H]2CS(=O)(=O)C[C@H]21	-0.9827
O=C(Nc1ccc(F)c(Cl)c1)N1CCCN([C@H]2COC[C@@H]2O)CC1	0.3317
c1csc(-c2nc(CN3CCOC(Cn4cccn4)C3)co2)c1 (stereo not drawn)	6.391
CN1C[C@@H](NC(=O)c2ccccc2)C[C@H]1c1nc(-c2cnccn2)no1	-2.532
Cn1cc(CN2C[C@@H]3COC[C@]3(C(=O)NCc3cccs3)C2)cn1	98.41
CCC[C@H]1CN(S(=O)(=O)c2ccccc2)C[C@@H]1N	-22.4
Cc1cnc(C(=O)N2CCN(Cc3csc(C)n3)CC2)cn1	75.58
Fc1cccnc1OC[C@@]12CCO[C@@H]1CCN(CC1CCOCC1)C2.O=C(O)C(F)(F)F.O=C(O)C(F)(F)F	11.98
CC(C)(O)CCc1ccc(C(=O)NCC2CCCOC2)cc1 (stereo not drawn)	-16.45
CC(=O)N1CCN(Cc2ccc(F)cc2)CC2(CC(=O)N(C)C2)C1.O=C(O)C(F)(F)F (stereo not drawn)	98.03
c1cnnc(NCC2CN(CCn3cncn3)CCO2)c1 (stereo not drawn)	-18.76

Structure (SMILES)	Percent Effect [%]
O=C(NCCn1ccnc1)N1CCN(Cc2ccco2)CC1	103.9
O=c1cc(Cn2cncn2)nc2n1CCCN(CC1CCOCC1)C2	-15.84
CCN1CCCC1CNC(=O)CCc1cccs1 (stereo not drawn)	-0.4602
C[C@@H]1CN(CCC(=O)N(C)Cc2ccccc2)C[C@@]1(O)C1CCC1	-9.793
CC(C)N1CCC(c2cccc(C(=O)N(C)C)n2)CC1	126.2
CC(C)c1nccn1C(C)C(=O)NC1CCN(S(C)(=O)=O)CC1 (stereo not drawn)	-4.449
O=C(Nc1ccccn1)c1nc(N2CCCC2)ncc1Cl	-4.003
CCc1c(C)nn(CC(=O)NC(C(=O)O)c2c(C)n[nH]c2C)c1C (stereo not drawn)	1.191
CCC(=O)N(CCC(=O)O)Cc1ccc(F)c(F)c1	121.4
Cc1csc(C(C#N)C(=O)NCc2ccccc2)n1 (stereo not drawn)	0.1394
COc1cccc(-c2nc(CNCCn3cccn3)cs2)c1	-13.66
O=C(Nc1ccc(F)cc1)N1C[C@H]2C[C@H](C(=O)N3CCOCC3)[C@@H](C1)O2	1.969
CCCNC(=O)CCNC1CSCCc2ccccc21 (stereo not drawn)	-10.65
CCc1nc(CN2CCCC(N(C)Cc3cnn(C)c3)C2)no1 (stereo not drawn)	10.72
CC1CCCN(Cc2ccc(CNC(=O)NCc3ccncc3)cc2)C1 (stereo not drawn)	-7.368
CCc1cc(C(=O)N2CCCC(c3[nH]ncc3S(C)(=O)=O)C2)no1 (stereo not drawn)	122.4
Cc1ccc(CN2CCCn3c(nc(CN4CCCC4)cc3=O)C2)s1.O=C(O)C(F)(F)F.O=C(O)C(F)(F)F	-4.249
CC(O)CN1CCC(CNCc2ccc(C#N)cc2)CC1 (stereo not drawn)	2.816
CCCSCC(=O)NS(=O)(=O)c1ccc2c(c1)OCCO2	-7.969
Nc1cc(-c2ccc(C(=O)O)cc2O)c2cc[nH]c2n1	1.335
Cc1ccc(N(C)C2CCN(C(=O)CCc3ccco3)CC2)nn1	-5.46
CCn1cc(S(=O)(=O)Nc2cccnc2-n2cccn2)nc1C	-8.927
N#Cc1ccc(F)c(CN2CCCC2Cn2cncn2)c1 (stereo not drawn)	0.2616
COCCNC(=O)NCCc1ccn(-c2ccccc2)n1	4.023
O=C(O)C(F)(F)F.O=C1CC2(CCCCN2C(=O)c2ccco2)CN1c1cccnc1 (stereo not drawn)	3.429
CCc1nc(CCn2ccnc2-c2nccn2C)no1	-9.052

Structure (SMILES)	Percent Effect [%]
O=C(NCCn1nc2ccccn2c1=O)c1cccc2[nH]ncc12	-8.467
CCS(=O)(=O)NC[C@]12COC[C@H]1CN(Cc1ccsc1)C2.O=C(O)C(F)(F)F	-7.396
N#Cc1ccc(S(=O)(=O)Nc2cnn(C3CCOCC3)c2)cc1	136.3
O=C1N[C@@H]2CCN(C(=O)C3CC3)[C@@H]2C(=O)N1c1ccccc1	-5.528
c1cc(CCNc2ncc(-c3cnccn3)c(C3CC3)n2)ccn1	137.3
Cc1nc(CCN(C)C(=O)CCNC(=O)c2ccccc2F)no1	-9.414
CC(C)C(Sc1nnnn1C1CC1)C(=O)NCc1ccccc1 (stereo not drawn)	90.27
O=C1NC2(Cc3ccccc31)CN(CC1CCNCC1)C2	115.6
Cn1ccc(CN2CCCC(CNS(C)(=O)=O)C2)cc1=O (stereo not drawn)	2.475
Cc1cccc(CNCc2ccc(NC(=O)NC(C)C)cc2)c1	97.74
COc1cc(Cl)cc(CN2CCCC(N3CCOCC3)C2)c1OC (stereo not drawn)	106.9
Cc1ccc(F)c(S(=O)(=O)NCc2cccc(CS(C)(=O)=O)c2)c1	-5.265
Cc1c(F)cc(C(=O)O)cc1S(=O)(=O)Nc1ccc(F)c(C#N)c1	122.4
CNC(=O)c1ccc(=O)n(Cc2csc(C(C)(C)C)n2)c1	14.6
O=C(O)C(F)(F)F.O=C1CO[C@@H]2CN(CC3CCOC3)C[C@H]2N1Cc1cccc(F)c1 (stereo partly drawn)	18.32
Cc1ccc(C(=O)NCc2ccc(N(C)C)cc2)cn1	-15.59
CN1CCN(Cc2cccnc2)C(=O)C12CCN(CC1CCOC1)CC2.O=C(O)C(F)(F)F.O=C(O)C(F)(F)F.O=C(O)C(F)(F)F (stereo not drawn)	-19.27
Cc1ccc2cc(CNCCCN3CCOCC3)c(=O)[nH]c2c1C	110.9
Cc1ccc(-c2nc(CNC3CCc4ncnn4C3)co2)cc1 (stereo not drawn)	77.78
Cn1ccnc1COc1ccc(CSc2nnnn2C)cc1	6.685
CNS(=O)(=O)c1cccc(S(=O)(=O)Nc2ncc(C)s2)c1	2.588
Cc1cccc(COc2ccc(C(C)NS(N)(=O)=O)cc2)c1 (stereo not drawn)	134.5
CCNC(=O)N1C[C@@H]2OCC(=O)N(Cc3cccnc3)[C@@H]2C1	-2.175
CC[C@@H]1N(Cc2ccc(C)s2)CCC[C@]12CCC(=O)N2C.O=C(O)C(F)(F)F	100.7
Cn1cc(Cl)cc1C(=O)N1CCN(Cc2ccsc2)CC1	-5.701
CCCNC(=O)NCc1cccnc1OC	1.177

Structure (SMILES)	Percent Effect [%]
COc1ccccc1OCCCc1cccc(C#N)n1	-3.599
COc1ccc(C(=O)NC2CCN(c3ncccn3)CC2)cc1F	13.96
N#Cc1ccccc1C(=O)N1C[C@@H](CN2CCCCCC2)[C@@H](CO)C1	-2.218
COc1ccc(C(=O)N2C[C@@H](O)[C@H](NCCc3ncccc3C)C2)cc1	97.07
O=C(c1ccc2c(c1)OCO2)N1CCN(c2cnccn2)CC1	-2.532
Cc1cc(C2CCCN(C(=O)c3c(C)nn4cccnc34)C2)n[nH]1 (stereo not drawn)	-1.385
O=C(CSc1ccc2c(c1)OCCO2)NS(=O)(=O)c1cccnc1	7.646
CCN1CCC(NC(=O)CN2CCc3c(nc(C4CC4)n3C)C2)CC1	-1.72
CN(C)c1ccc(-c2noc([C@@H]3CCCN3)n2)cn1	4.635
Cc1n[nH]c(C)c1S(=O)(=O)N(C)Cc1nn(C)c(Cl)c1Cl	0.7109
O=C(c1ncn2c1CNS(=O)(=O)c1ccccc1-2)N1CCCCC1	-12.5
Cc1cc(CN(CC(N)=O)CC(C)C)on1	-7.292
CCn1nnc2c1C(COC)CN(Cc1cccs1)C2.O=C(O)C(F)(F)F (stereo not drawn)	-4.503
CC1N(CC2CC2)C(=O)COC12CCN(Cc1nccs1)CC2.O=C(O)C(F)(F)F (stereo not drawn)	-4.952
CCN(CC)C(=O)NC(C)c1ccc(Oc2cccnc2)c(F)c1 (stereo not drawn)	111
COCc1nnn2c1CN(C(=O)c1ccnnc1)CCC2	-7.41
Cc1ccccc1SCC(=O)N[C@H]1CC[C@H](n2cnnc2)CC1	-8.466
CCn1c(NCc2ccco2)nc2c(C)nn(C)c2c1=O	25.01
O=C(CCNC(=O)c1cccc(OC(F)F)c1)Nc1cccnc1	104.3
CC1(C(=O)NCc2cccnc2Oc2ccc(F)cc2F)CCCNC1 (stereo not drawn)	-10.63
CN1CCC(Cc2nc(-c3ccnn3C)n(Cc3ccccc3)n2)CC1	-2.907
COCCN1CC2(CCN(Cc3ccco3)CC2)c2ccccc21	-16.07
Cc1noc(C)c1CN(C)Cc1csc(-c2ncccn2)n1	0.1209
O=C(O)C(F)(F)F.O=C1COC2(COCCN(Cc3ccsc3)C2)CN1c1ccc(F)cc1 (stereo not drawn)	3.467
CCc1ccc(-c2cn(CCSc3ncn[nH]3)nn2)nc1	2.471
